Measured values reported in PubChem BioAssay (EPA / NIEHS).
Active and inactive are the calls of the source. Rule for the calls: active = hit-call score of the fitted dose curve at least 0.9, where 1 is the maximum; inactive = score below 0.9.

read-out: not listed separately; experiment: BSK_CASM3C_Proliferation: Cell Proliferation Assessment in the BioMAP Diversity Plus: CASM3C Assay (AID 2283047); conditions: primary human coronary artery smooth muscle cells;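 note: sulforhodamine B total protein stain as relative cell number at 560 nm; sub-confluent cells exposed 48 h before staining; fitted both ways against DMSO so gain or loss of cell number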

Row | SMILES | outcome | AC50
1 | Cn1cc[nH]c1=S | inactive | –
2 | CC(C)CC(C)O (centres undefined) | inactive | –
3 | O=C1CN(N=Cc2ccc([N+](=O)[O-])o2)C(=O)N1 | inactive | –
4 | OCc1ccccc1 | inactive | –
5 | NC(=O)N(O)[C@@H]1COc2cc(OCc3ccccc3)ccc21 | inactive | –
6 | C=CCc1cc(S(=O)(=O)c2ccc(O)c(CC=C)c2)ccc1O | – | 14.3 µM (active)
7 | CC(C)C(=O)Nc1ccc([N+](=O)[O-])c(C(F)(F)F)c1 | inactive | –
8 | CCn1nc(C)c2c1C(=O)NCC(c1ccc(O)cc1)=N2 | – | 10 µM (active)
9 | COc1cc2c(c(OC)c1OC)-c1ccc(OC)c(=O)cc1[C@@H](NC(C)=O)CC2 | – | 0.148 µM (active)
10 | CNC(C)=O | inactive | –
11 | CCOC(N)=O | inactive | –
12 | FC(F)=C(F)C(F)(F)C(F)(F)C(F)(F)C(F)(F)C(F)(F)C(F)(F)F | inactive | –
13 | c1ccc2cc3ccccc3cc2c1 | inactive | –
14 | CCCCOC(=O)c1ccccc1 | inactive | –
15 | O=C(Cl)C(F)(F)C(F)(F)C(F)(F)C(=O)Cl | inactive | –
16 | Cn1c(=O)c2[nH]cnc2n(C)c1=O | inactive | –
17 | CCCOc1ccc(S(=O)(=O)N2CCN(CC)CC2)cc1-c1nc2c(CC)n(Cc3ccccn3)nc2c(=O)[nH]1 | inactive | –
18 | CC(C)CCCCCCOC(=O)C1CCCCC1C(=O)OCCCCCCC(C)C (centres undefined) | inactive | –
19 | COS(C)(=O)=O | inactive | –
20 | O=C(O)[C@H](O)[C@@H](O)C(=O)O | inactive | –
21 | Cc1nccn1-c1ccc(Sc2cccc(C3(C(N)=O)CCOCC3)c2)cc1 | – | 20 µM (active)
22 | CCCc1ccccc1 | inactive | –
23 | C[C@@H](Oc1ccc(CNC(=O)c2cccnc2Oc2ccc3c(c2)OCO3)c(F)c1)C(=O)O | inactive | –
24 | Cc1ncc([C@@H](CCCCCCc2ccc3c(n2)NCCC3)CC(=O)O)cn1 | – | 3.97 µM (active)
25 | NNC(=O)c1ccncc1 | inactive | –
26 | OC(CCl)CCl | inactive | –
27 | OCCC(F)(F)C(F)(F)C(F)(F)C(F)(F)F | inactive | –

read-out: Monokine induced gamma interferon (MIG), CXCL9 (gene 4283); experiment: BSK_CASM3C_MIG: BioMAP Diversity Plus: CASM3C Assay for Monokine induced gamma interferon (MIG) Biomarker Activity (AID 2283048); conditions: primary human coronary artery smooth muscle cells; actives raise or lower the signal;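 note: MIG protein level measured by ELISA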

Row | SMILES | outcome | AC50
28 | Cn1cc[nH]c1=S | inactive | –
29 | CC(C)CC(C)O (centres undefined) | inactive | –
30 | O=C1CN(N=Cc2ccc([N+](=O)[O-])o2)C(=O)N1 | inactive | –
31 | OCc1ccccc1 | inactive | –
32 | NC(=O)N(O)[C@@H]1COc2cc(OCc3ccccc3)ccc21 | inactive | –
33 | C=CCc1cc(S(=O)(=O)c2ccc(O)c(CC=C)c2)ccc1O | – | 31.4 µM (active)
34 | CC(C)C(=O)Nc1ccc([N+](=O)[O-])c(C(F)(F)F)c1 | inactive | –
35 | CCn1nc(C)c2c1C(=O)NCC(c1ccc(O)cc1)=N2 | inactive | –
36 | COc1cc2c(c(OC)c1OC)-c1ccc(OC)c(=O)cc1[C@@H](NC(C)=O)CC2 | inactive | –
37 | CNC(C)=O | inactive | –
38 | CCOC(N)=O | inactive | –
39 | FC(F)=C(F)C(F)(F)C(F)(F)C(F)(F)C(F)(F)C(F)(F)C(F)(F)F | inactive | –
40 | c1ccc2cc3ccccc3cc2c1 | inactive | –
41 | CCCCOC(=O)c1ccccc1 | inactive | –
42 | O=C(Cl)C(F)(F)C(F)(F)C(F)(F)C(=O)Cl | inactive | –
43 | Cn1c(=O)c2[nH]cnc2n(C)c1=O | inactive | –
44 | CCCOc1ccc(S(=O)(=O)N2CCN(CC)CC2)cc1-c1nc2c(CC)n(Cc3ccccn3)nc2c(=O)[nH]1 | inactive | –
45 | CC(C)CCCCCCOC(=O)C1CCCCC1C(=O)OCCCCCCC(C)C (centres undefined) | inactive | –
46 | COS(C)(=O)=O | inactive | –
47 | O=C(O)[C@H](O)[C@@H](O)C(=O)O | inactive | –
48 | Cc1nccn1-c1ccc(Sc2cccc(C3(C(N)=O)CCOCC3)c2)cc1 | – | 16.4 µM (active)
49 | CCCc1ccccc1 | inactive | –
50 | C[C@@H](Oc1ccc(CNC(=O)c2cccnc2Oc2ccc3c(c2)OCO3)c(F)c1)C(=O)O | inactive | –
51 | Cc1ncc([C@@H](CCCCCCc2ccc3c(n2)NCCC3)CC(=O)O)cn1 | inactive | –
52 | NNC(=O)c1ccncc1 | inactive | –
53 | OC(CCl)CCl | inactive | –
54 | OCCC(F)(F)C(F)(F)C(F)(F)C(F)(F)F | inactive | –
